The record followed here is publication PMC5540273 (PLoS ONE, 2017).

Some test systems named below: RIOK1; RIOK2; RIOK3; RIPK1; RIPK2; RIPK4; RIPK5; ROCK1; ROCK2; ROS1.
Common to all, as to conditions: concentration: 1 μM, replicates: in singlicate; n = 1
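Note: KINOMEscan kinase panel screen.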

On to `Nc1ncc(-c2ccc3nccc(-c4ccncc4)c3c2)cc1S(=O)(=O)N1CCOCC1` [GSK1627798], for which the “%Inh” value in the test with RIOK1 is listed as 30%; with RIOK2, 39%; with RIOK3, 17%; in the test on RIPK1, 0%; with RIPK2, 1%; in the test on RIPK4, 4%. Further, the “%Inh” value is on record as 0% with RIPK5, 0% in the test on ROCK1, 0% with ROCK2 and 15% in the test with ROS1.
Regarding `COc1cc2c(cc1OCCN1CCNCC1)ncc1c3ccc(C#N)cc3[nH]c21`, the “%Inh” value is 82% in the test with RIOK1; 12% in the test with RIOK2; 93.9% in the test with RIOK3; 0% with RIPK1; 16% in the test with RIPK2; 41% with RIPK4. Further, the “%Inh” value was 28% in the test on RIPK5, 99.2% in the test on ROCK1, 99.7% in the test on ROCK2 and 0% in the test with ROS1.
Consider `CN(c1ccc(NC(=O)Nc2cc(C(F)(F)F)ccc2F)cc1)c1ccnc(Nc2ccc(S(N)(=O)=O)cc2)n1` [GW809893], for which the “%Inh” value with RIOK1 is 24%; with RIOK2, 2%; in the test on RIOK3 it was 40%; with RIPK1 it was 99.1%; with RIPK2, 73%; in the test on RIPK4, 26%. Moreover, the “%Inh” value in the test with RIPK5 is reported as 47%; with ROCK1, 0%; with ROCK2 it was 24%; in the test on ROS1, 95.9%.
In the case of `Cc1ccc(C(=O)N2CC[C@@H](O)C2)cc1-n1c(C)cc(OCc2ccc(F)cc2F)c(Br)c1=O`, the “%Inh” value with RIOK1 turned out to be 12%; in the test with RIOK2, 0%; with RIOK3 it was 29%; with RIPK1 it was 0%; in the test on RIPK2, 46%; in the test with RIPK4, 0%. In addition, the “%Inh” value with RIPK5, with ROCK1, in the test with ROCK2 and with ROS1 was 0% throughout.
As to `Cc1occc1-c1ncc(OC[C@@H](N)Cc2c[nH]c3ccccc23)cc1-c1ccc2[nH]nc(C)c2c1.O=C(O)C(F)(F)F` [GSK682037], the “%Inh” value in the test on RIOK1 was determined as 95.1%; in the test on RIOK2, 6%; in the test with RIOK3, 83%; with RIPK1, 0%; with RIPK2, 12%; with RIPK4, 0%. In addition, the “%Inh” value in the test with RIPK5 turned out to be 0%; in the test on ROCK1, 74%; in the test with ROCK2 it was 79%; with ROS1 it was 26%.
Consider `O=C(Nc1n[nH]c2cc(-c3ccoc3)ccc12)C1CC1` [SB-738481], for which the “%Inh” value stood at 68% with RIOK1; 5% in the test on RIOK2; 0% in the test with RIOK3; 28% in the test on RIPK1; 0% with RIPK2; 17% in the test on RIPK4. Besides, the “%Inh” value with RIPK5 was 3%; with ROCK1 it was 0%; with ROCK2 it was 0%; in the test with ROS1, 9%.
As for `Nc1ncnc2c1nc(-c1ccccc1)n2-c1ccccc1` [SKF-97293], the “%Inh” value in the test on RIOK1 is 0%; in the test on RIOK2 it was 1%; in the test with RIOK3, 6%; in the test with RIPK1, 3%; in the test with RIPK2 it was 7%; with RIPK4 it was 27%. The “%Inh” value is listed as 36% in the test with RIPK5, 56% in the test on ROCK1, 43% with ROCK2 and 15% in the test on ROS1.
For the compound `Cl.Cl.NCC(C(=O)Nc1cc(Br)c(-c2ccnc3[nH]ccc23)s1)c1ccccc1` (stereo not shown) [GSK1269851], the “%Inh” value with RIOK1 is 95.7%; with RIOK2, 19%; in the test with RIOK3, 67%; in the test on RIPK1, 0%; with RIPK2 it was 0%; in the test on RIPK4, 27%. Also, the “%Inh” value in the test with RIPK5 worked out at 0%; with ROCK1 it was 99.1%; in the test with ROCK2, 91.8%; in the test with ROS1 it was 12%.
In the case of `CC(=O)N1CCN(c2ccc(Nc3nccc(-c4sc(C(C)C)nc4-c4cccc(NS(=O)(=O)c5cccc(Cl)c5)c4)n3)cn2)CC1` [GSK1660437], the “%Inh” value with RIOK1 turned out to be 19%; in the test on RIOK2 it was 10%; in the test on RIOK3, 4%; in the test on RIPK1, 0%; with RIPK2, 93.2%; in the test on RIPK4 it was 0%. In addition, the “%Inh” value amounted to 37% with RIPK5, 0% with ROCK1, 18% in the test on ROCK2 and 21% with ROS1.
On to `c1ccc(-c2n[nH]cc2Nc2ccnc3ccccc23)nc1` [GW694077], for which the “%Inh” value with RIOK1 is given as 99.2%; with RIOK2, 86%; in the test on RIOK3 it was 100%; in the test with RIPK1 it was 0%; in the test on RIPK2, 11%; in the test on RIPK4, 96.4%. For the same compound, the “%Inh” value is given as 85% in the test on RIPK5, 98.2% in the test with ROCK1, 97.8% with ROCK2 and 9% in the test on ROS1.
For `CN1CCN(CCCNc2nccc(-c3c(-c4ccc(F)cc4)nn4cc(C(F)(F)F)ccc34)n2)CC1` [GW621581], the “%Inh” value was 28% in the test on RIOK1; 4% with RIOK2; 0% with RIOK3; 0% in the test with RIPK1; 52% in the test with RIPK2; 0% in the test with RIPK4. Moreover, the “%Inh” value in the test with RIPK5 was found to be 0%; with ROCK1, 0%; in the test with ROCK2, 26%; in the test with ROS1 it was 0%.
For the compound `Cl.Cl.NCC(NCc1ccc(-c2ccnc3[nH]ccc23)s1)c1ccccc1` (stereo not shown) [GSK1321565], the “%Inh” value with RIOK1 is on record as 100%; in the test with RIOK2, 44%; in the test on RIOK3, 98.4%; with RIPK1, 2%; in the test with RIPK2, 0%; with RIPK4, 47%. For the same compound, the “%Inh” value with RIPK5 came to 0%; with ROCK1, 100%; in the test with ROCK2, 99.4%; in the test with ROS1, 60%.
As to `COc1ccc(CNC(=O)NC2CCN(c3ccnc(Nc4ccc(F)cc4)n3)CC2)cc1` [GSK1379788], the “%Inh” value in the test with RIOK1 came to 28%; in the test with RIOK2, 0%; in the test on RIOK3, 0%; in the test on RIPK1, 0%; in the test on RIPK2, 0%; in the test with RIPK4, 12%. Moreover, the “%Inh” value in the test on RIPK5 was found to be 0%; in the test with ROCK1, 12%; in the test on ROCK2, 31%; in the test on ROS1, 26%.
As to `COc1cc(Nc2nccc(-c3c(-c4cccc(NC(=O)c5c(F)cccc5F)c4)nn4ncccc34)n2)cc(OC)c1OC` [GSK327238], the “%Inh” value in the test with RIOK1 was 20%; in the test on RIOK2, 5%; in the test on RIOK3, 24%; in the test with RIPK1 it was 16%; in the test with RIPK2, 99.4%; in the test with RIPK4 it was 4%. For the same compound, the “%Inh” value came out at 0% in the test on RIPK5, 12% in the test with ROCK1, 14% in the test with ROCK2 and 75% in the test with ROS1.
With `Clc1ccc(-c2nn3ncccc3c2-c2ccnc(Nc3ccc4c(c3)OCCO4)n2)cc1` [GW829116], the “%Inh” value with RIOK1 is recorded as 0%; with RIOK2 it was 0%; in the test with RIOK3 it was 0%; in the test on RIPK1, 0%; in the test with RIPK2, 83%; in the test with RIPK4, 0%. Moreover, the “%Inh” value with RIPK5 turned out to be 0%; in the test on ROCK1, 37%; in the test with ROCK2 it was 0%; with ROS1, 0%.
Take `CCn1c(-c2nonc2N)nc2c(C#CC(C)(C)O)nc(OC[C@H](N)c3ccccc3)cc21` [GSK943949]: the “%Inh” value with RIOK1 worked out at 11%; in the test on RIOK2, 0%; in the test with RIOK3, 4%; with RIPK1, 4%; with RIPK2, 0%; with RIPK4, 7%. The “%Inh” value in the test with RIPK5 is 29%; with ROCK1, 59%; with ROCK2, 91.9%; in the test with ROS1 it was 2%.
